Data from PubChem BioAssay (NCI).
Several values for one entry are separate records, joined by “and”; a condition that tells them apart may be missing. Identical values can stand only once. This is part of a sample that, as a whole, favours compounds with a hit. Of some 79,000 tested, about 15% had one in any assay. Some compounds were tested as several samples or in several runs, with calls that do not always agree. Activity calls are given as the source filed them. Cut-off read from the data, not from the text of the source: active = growth inhibition above about 70%; inactive = the rest.

Legend:
[1] = NCI Yeast Anticancer Drug Screen. Data for the mec2-1 strain (AID 157); conditions: S. cerevisiae mec2-1 strain, stronger effect = higher value
Outline: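 Using mec2-1 yeast: add compound, measure growth, express inhibition versus vehicle-treated cultures.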

[2] = NCI Yeast Anticancer Drug Screen. Data for the rad14 strain (AID 159);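 note: 0% = growth of vehicle-treated control cultures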; conditions: S. cerevisiae rad14 strain growth inhibition, stronger effect = higher value
Outline: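 Inhibition of growth is reported for a repair-deficient yeast mutant following compound treatment, calculated relative to cultures that received vehicle.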

[3] = NCI Yeast Anticancer Drug Screen. Data for the sgs1 mgt1 strain (AID 161);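 note: 0% = growth of cultures given vehicle only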; conditions: S. cerevisiae sgs1 mgt1 strain, stronger effect = higher value
Outline: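 Percent growth inhibition was derived by comparing compound-exposed mutant yeast with vehicle-exposed cultures. The strain carries alterations in DNA damage repair.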

[4] = NCI Yeast Anticancer Drug Screen. Data for the CLN2oe strain (AID 163);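 note: 0% = growth of vehicle-only control cultures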; conditions: S. cerevisiae CLN2oe strain, stronger effect = higher value
Outline: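 Whole-cell yeast growth assay. A strain engineered for altered cell-cycle control received compound, and inhibition relative to vehicle-treated cultures was recorded.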

[5] = NCI Yeast Anticancer Drug Screen. Data for the cln2 rad14 strain (AID 165);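 note: 0% = growth equal to vehicle treated cultures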; conditions: S. cerevisiae cln2 rad14 strain, stronger effect = higher value
Outline: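 Yeast strain cln2 rad14, bearing defects in cell cycle control and DNA repair, serves as the test system; values reflect growth inhibition compared with vehicle.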

[6] = NCI Yeast Anticancer Drug Screen. Data for the bub3 strain (AID 167); conditions: S. cerevisiae bub3 mutant strain, stronger effect = higher value
Outline: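 Mutant yeast screening strain plus compound; vehicle-treated cultures serve as the 0% inhibition reference.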

[7] = NCI Yeast Anticancer Drug Screen. Data for the wt2 strain (AID 169); conditions: S. cerevisiae wt2 strain growth inhibition, stronger effect = higher value
Outline: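 Treated yeast vs. vehicle-treated yeast: growth inhibition determined.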

[8] = NCI Yeast Anticancer Drug Screen. Data for the mlh1 strain (AID 171);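 note: 0% = growth of vehicle-treated control cultures of the same strain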; conditions: S. cerevisiae mlh1 strain growth inhibition, stronger effect = higher value
Outline: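 A yeast strain with a defined genetic lesion serves as the test organism. Cultures receive compound or vehicle, and growth is measured.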

[9] = NCI Yeast Anticancer Drug Screen. Data for the sgs1 strain (AID 173);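 note: 0% = growth of vehicle-only control cultures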; conditions: S. cerevisiae sgs1 mutant, stronger effect = higher value
Outline: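 A genetically defined yeast mutant is incubated with the test compound, and its growth is compared to that of the same strain given vehicle.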

[10] = NCI Yeast Anticancer Drug Screen. Data for the mlh1 rad18 strain (AID 175); conditions: S. cerevisiae mlh1 rad18 strain growth inhibition, stronger effect = higher value
Outline: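 Steps: expose repair-defective yeast to compound; measure growth; express inhibition against vehicle-treated controls.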

[11] = NCI Yeast Anticancer Drug Screen. Data for the rad18 strain (AID 177); conditions: S. cerevisiae rad18 mutant growth inhibition, stronger effect = higher value
Outline: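 Measured value is growth inhibition of a yeast strain bearing a DNA repair alteration, referenced to vehicle-treated cells.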

[12] = NCI Yeast Anticancer Drug Screen. Data for the rad52 strain (AID 147);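 note: 0% = growth of vehicle-treated control cultures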; conditions: S. cerevisiae rad52 mutant growth inhibition, stronger effect = higher value
Outline: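 Here a repair-compromised yeast strain receives each compound; its growth is then quantified and normalised to vehicle-only controls.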

[13] = NCI Yeast Anticancer Drug Screen. Data for the wt1 strain (AID 149);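 note: 0% = growth of vehicle-treated wt1 cultures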; conditions: S. cerevisiae wt1 strain (SPY 50644) growth inhibition, stronger effect = higher value
Outline: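 Each compound is tested on wt1 yeast and the loss of growth versus vehicle gives the inhibition value.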

[14] = NCI Yeast Anticancer Drug Screen. Data for the rad50EPP+ strain (AID 151);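 note: 0% = growth of vehicle-treated control cultures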; conditions: S. cerevisiae rad50 mutant strain, stronger effect = higher value
Outline: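 Read-out is yeast growth inhibition relative to vehicle; cells used were the rad50EPP+ strain.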

[15] = NCI Yeast Anticancer Drug Screen. Data for the mgt1 strain (AID 153); conditions: S. cerevisiae mgt1 mutant growth inhibition, stronger effect = higher value
Outline: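 Measured: inhibition of mgt1 yeast growth by compound, normalized to vehicle-treated cultures.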

[16] = NCI Yeast Anticancer Drug Screen. Data for the rad50 strain (AID 155);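 note: 0% = growth of vehicle-only cultures of the same strain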; conditions: S. cerevisiae rad50 strain growth inhibition, stronger effect = higher value
Outline: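 Vehicle-treated cultures provide the reference for the growth inhibition reported for compound-exposed, repair-deficient yeast.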

[17] = at 5.0 µM (retest, dose inferred, filed as 0.5)
[18] = at 50.0 µM (retest, dose inferred, filed as 5.0)

Measured: growth inhibition

Clc1ccc(NCNC2Nc3ccccc3N2)cc1Cl
inactive: [1]; [17] -6% | [1]; at 11.0 µM 17% | [1]; at 50.0 µM 9.15% | [2]; at 1.2 µM 0% | [2]; at 3.7 µM 3% | [2]; at 11.0 µM 13% | [3]; [17] 18% | [3]; at 50.0 µM 8.15% | [4]; at 1.2 µM -5% | [4]; at 3.7 µM -13% | [4]; at 11.0 µM -3% | [5]; [17] 20% | [5]; at 50.0 µM -9.7% | [6]; at 1.2 µM 1% | [6]; at 3.7 µM -8% | [6]; [17] 26% | [6]; at 11.0 µM -2% | [6]; at 50.0 µM 10.2% | [7]; at 1.2 µM -4% | [7]; at 3.7 µM -1% | [7]; at 11.0 µM 9% | [8]; at 1.2 µM -2% | [8]; at 3.7 µM 0% | [8]; at 11.0 µM 13% | [9]; at 1.2 µM 1% | [9]; at 3.7 µM 5% | [9]; at 11.0 µM 34% | [10]; [17] 55% | [10]; at 50.0 µM 29.8% | [11]; at 1.2 µM 27% | [11]; at 3.7 µM 65%
active: [1]; at 33.0 µM 93% | [1]; [18] 99% | [1]; at 100.0 µM 98% | [2]; at 33.0 µM 96% | [2]; at 100.0 µM 99% | [3]; [18] 99% | [4]; at 33.0 µM 89% | [4]; at 100.0 µM 98% | [5]; [18] 83% | [6]; at 33.0 µM 91% | [6]; [18] 99% | [6]; at 100.0 µM 99% | [7]; at 33.0 µM 91% | [7]; at 100.0 µM 98% | [8]; at 33.0 µM 71% | [8]; at 100.0 µM 99% | [9]; at 33.0 µM 92% | [9]; at 100.0 µM 99% | [10]; [18] 98% | [11]; at 11.0 µM 92% | [11]; at 33.0 µM 96% | [11]; at 100.0 µM 98%

O=c1nc2n(Cc3ccccc3)c3ccccc3nc-2c(=O)[nH]1
inactive: [12]; at 1.2 µM 0% | [12]; at 3.7 µM 2% | [12]; at 11.0 µM 6% | [12]; at 33.0 µM 4% | [12]; at 100.0 µM 4% | [13]; at 1.2 µM -1% | [13]; at 3.7 µM 4% | [13]; at 11.0 µM 2% | [13]; at 33.0 µM 2% | [13]; at 100.0 µM 3% | [14]; at 1.2 µM 7% | [14]; at 3.7 µM 30% | [15]; at 1.2 µM -5% | [15]; at 3.7 µM 5% | [16]; at 1.2 µM -2% | [16]; at 3.7 µM -1% | [16]; [17] -15% | [16]; at 11.0 µM 2% | [16]; at 33.0 µM -1% | [16]; [18] 13% | [16]; at 50.0 µM 26.1% | [16]; at 100.0 µM 1% | [1]; at 1.2 µM -2% | [1]; at 3.7 µM 3% | [1]; [17] -2% | [1]; at 11.0 µM 5% | [1]; at 33.0 µM 6% | [1]; [18] -5% | [1]; at 50.0 µM 37.9% | [1]; at 100.0 µM 12% | [2]; at 1.2 µM 0% | [2]; at 3.7 µM 3% | [2]; at 11.0 µM 5% | [2]; at 33.0 µM 1% | [2]; at 100.0 µM 1% | [3]; [17] 39% | [4]; at 1.2 µM -12% | [4]; at 3.7 µM -7% | [4]; at 11.0 µM 3% | [4]; at 33.0 µM 5% | [4]; at 100.0 µM 0% | [5]; [17] 6% | [5]; [18] 22% | [5]; at 50.0 µM 28.2% | [6]; at 1.2 µM -3% | [6]; at 3.7 µM -6% | [6]; [17] 19% | [6]; at 11.0 µM -3% | [6]; at 33.0 µM -6% | [6]; [18] 1% | [6]; at 50.0 µM 11.4% | [6]; at 100.0 µM -8% | [7]; at 1.2 µM -2% | [7]; at 3.7 µM 3% | [7]; at 11.0 µM 67% | [8]; at 1.2 µM -3% | [8]; at 3.7 µM 3% | [8]; at 11.0 µM 65% | [9]; at 1.2 µM -2% | [9]; at 3.7 µM 11% | [10]; [17] 37% | [10]; [18] 39% | [10]; at 50.0 µM 26.6%
active: [14]; at 11.0 µM 74% | [14]; at 33.0 µM 92% | [14]; at 100.0 µM 97% | [15]; at 11.0 µM 74% | [15]; at 33.0 µM 94% | [15]; at 100.0 µM 96% | [3]; [18] 96% | [3]; at 50.0 µM 97.2% | [7]; at 33.0 µM 93% | [7]; at 100.0 µM 96% | [8]; at 33.0 µM 93% | [8]; at 100.0 µM 97% | [9]; at 11.0 µM 74% | [9]; at 33.0 µM 94% | [9]; at 100.0 µM 97%

CN(C)CCOC1(Cc2ccc(F)cc2)CCC(C(C)(C)C)CC1 (centres undefined)
inactive: [12]; at 1.2 µM 8% | [12]; at 3.7 µM 5% | [12]; at 11.0 µM -4% | [12]; at 33.0 µM 7% | [13]; at 1.2 µM 10% | [13]; at 3.7 µM 6% | [13]; at 11.0 µM -11% | [13]; at 33.0 µM -5% | [14]; at 1.2 µM -1% | [14]; at 3.7 µM -13% | [14]; at 11.0 µM -27% | [14]; at 33.0 µM -61% | [14]; at 100.0 µM 68% | [15]; at 1.2 µM 18% | [15]; at 3.7 µM 8% | [15]; at 11.0 µM 20% | [15]; at 33.0 µM 53% | [16]; at 1.2 µM -10% | [16]; at 3.7 µM 6% | [16]; [17] 4% and -18% | [16]; at 11.0 µM 14% | [16]; at 33.0 µM 53% | [1]; at 1.2 µM -12% | [1]; at 3.7 µM -10% | [1]; [17] -12% and -13% | [1]; at 11.0 µM -8% | [1]; at 33.0 µM 19% | [2]; at 1.2 µM 6% | [2]; at 3.7 µM 7% | [2]; at 11.0 µM 10% | [2]; at 33.0 µM 66% | [3]; [17] -1% and -5% | [4]; at 1.2 µM -5% | [4]; at 3.7 µM -5% | [4]; at 11.0 µM -5% | [4]; at 33.0 µM -2% | [5]; [17] 17% and -22% | [5]; [18] 34% and 51% | [6]; at 1.2 µM -4% | [6]; at 3.7 µM -4% | [6]; [17] 10% and -19% | [6]; at 11.0 µM -1% | [6]; at 33.0 µM 7% | [7]; at 1.2 µM 1% | [7]; at 3.7 µM -1% | [7]; at 11.0 µM -1% | [7]; at 33.0 µM 16% | [8]; at 1.2 µM 2% | [8]; at 3.7 µM 7% | [8]; at 11.0 µM 11% | [8]; at 33.0 µM 58% | [9]; at 1.2 µM 32% | [9]; at 3.7 µM 16% | [9]; at 11.0 µM 18% | [9]; at 33.0 µM 56% | [10]; [17] 7% and -11%
65% (inactive) and 92% (active): [16]; [18]
15.3% (inactive) and 99.3% (active): [5]; at 50.0 µM
56% (inactive) and 99% (active): [6]; [18]
46.3% (inactive) and 99.2% (active): [6]; at 50.0 µM
38.3% (inactive) and 99.1% (active): [16]; at 50.0 µM
18.8% (inactive) and 99.2% (active): [1]; at 50.0 µM
active: [12]; at 100.0 µM 98% | [13]; at 100.0 µM 95% | [15]; at 100.0 µM 98% | [16]; at 100.0 µM 97% | [1]; at 100.0 µM 98% | [2]; at 100.0 µM 98% | [3]; [18] 75% and 83% | [3]; at 50.0 µM 92.8% and 99.1% | [4]; at 100.0 µM 98% | [6]; at 100.0 µM 98% | [7]; at 100.0 µM 99% | [8]; at 100.0 µM 98% | [9]; at 100.0 µM 99% | [10]; [18] 94% and 99% | [10]; at 50.0 µM 97.8% and 99.3%
-1% (inactive) and 92% (active): [1]; [18]
